Each compound was assayed on Plasmodium falciparum (assay: GSK_TCMDC: Inhibition of Plasmodium falciparum Dd2 in whole red blood cells, using parasite LDH activity as an index of growth. Test compounds present at 2uM).
Format: functional
In the case of `O=C(O)C(F)(F)F.Oc1ccc(CCNc2nc(NCc3ccccc3-c3cccc(Cl)c3)nc(N3CCNCC3)n2)cc1`, the Inhibition is reported as 11%.
`Cc1nc(C)c(-c2ccc(Oc3ccc(OC(F)(F)F)cc3)cc2)c(O)c1I` was tested, and the Inhibition was 96%.
`CCCCOP(=O)(COc1ccc(CCN(CC(O)COc2cccc3[nH]c4ccccc4c23)CC(O)COc2cccc3[nH]c4ccccc4c23)cc1)C1CCCCC1` (stereo unspecified) was tested, and the Inhibition was 92%.
Compound `OC(CNCc1ccccc1)c1cc(OCc2ccccc2)cc(OCc2ccccc2)c1` (stereo unspecified) has an Inhibition of 76%.
For `COc1ccc2nc(C)cc(NC3Cc4ccccc4C3)c2c1.Cl`, the Inhibition was 13%.
Compound `CN(C)CCNCc1ccc(-c2ccc3c(Nc4ccc(F)cc4Cl)ccnc3c2)o1` has an Inhibition of 100%.
In the case of `COc1ccc2nccc(N3CCC(SCCNS(=O)(=O)c4ccc5c(c4)NC(=O)CS5)C3)c2n1.Cl` (stereo unspecified), the Inhibition is reported as 17%.
With `Cc1cccc(CCCNC(=O)CN(c2cccc(C(F)(F)F)c2)S(=O)(=O)c2ccc(C(F)(F)F)cc2)c1` the Inhibition was 94%.
Compound `COc1cc(NC(=O)c2sc(-c3ccc(Cl)cc3)cc2NC(=O)c2cccnc2)ccc1OCCN1CCCC1` has an Inhibition of 77%.
For `c1ccc2[nH]c(-c3ccc(-c4ccc(CN5CCC(N6CCCCC6)CC5)cc4)s3)nc2c1`, the Inhibition was 100%.
`O=C(Nc1cccc(Cl)c1Cl)Nc1ccnc2ccccc12` showed an Inhibition of 47%.
`Cc1cc(N2CCC(NS(=O)(=O)c3ccc(F)cc3)CC2)nc(Nc2cccc(C#N)c2)n1.O=C(O)C(F)(F)F` gave an Inhibition of 65%.
Compound `C=C[C@]1(C)C[C@@H](OC(=O)CSC2CN3CCC2C3)[C@@]2(C)C3C(=O)CC[C@@]3(CC[C@H]2C)[C@@H](C)[C@@H]1O.Cl` (stereo partly specified) has an Inhibition of 75%.
For `CC(C)(CNC(=O)C1CCN(CCOCc2ccccc2)CC1)c1nc(-c2ccc(Cl)c(O)c2)c(-c2ccncc2)[nH]1.Cl`, the Inhibition was 18%.
`CCCN(CCC)CCCN(CCCN(CCC)CCC)c1cc(C)nc(Nc2ccc3cc(Br)ccc3c2)n1.Cl` gave an Inhibition of 99%.
Work on `CS(=O)(=O)CCNCc1cccc(-c2cc3c(Nc4ccc5c(cnn5Cc5ccccc5)c4)ncnc3s2)c1.O=C(O)C(F)(F)F` yielded an Inhibition of 100%.
`CN(C)c1ccc(CN2CCC(NC(=O)c3ccc(-c4ccccc4F)s3)CC2)cc1.O=C(O)C(F)(F)F` showed an Inhibition of 27%.
Compound `COc1ccc2nccc(N3CCC(CCNCc4ccc5c(n4)NC(=O)CO5)CC3)c2c1.Cl` has an Inhibition of 50%.
In the case of `CN(C)Cc1ccc(-c2ccc3c(Nc4ccc(Cl)cc4F)ccnc3c2)o1`, the Inhibition is reported as 99%.
`CCCCCCN1CCC(NCc2ccc(C)cc2)CC1.O=C(O)C(F)(F)F` gave an Inhibition of 4%.
`O=C(Nc1ccc(F)c(F)c1)c1ccc(CN2CCCN(Cc3cccc(O)c3)CC2)cc1.O=C(O)C(F)(F)F` was tested, and the Inhibition was 57%.
With `Cc1cccc2nc(-c3ccc(-c4cccc(C(=O)NCCN5CCCC5)c4)s3)[nH]c12` the Inhibition was 2%.
`CC(=O)Nc1nc(N)c2c(ccc3c2ccn3CC(C)C)n1` was tested, and the Inhibition was 78%.
With `Cc1nnc2c(N(C(=O)NCCc3ccccc3)C(=O)NCCc3ccccc3)cc3cc(Cl)ccc3n12` the Inhibition was 34%.
In the case of `COc1cc(CNCCCCCCNCc2cc(OC)c(OC)c3ccccc23)c2ccccc2c1OC.CS(=O)(=O)O`, the Inhibition is reported as 100%.
Compound `O=C(Nc1ccnc(N2CC3CC2CN3Cc2cccc(O)c2)c1)c1ccc(F)cc1.O=C(O)C(F)(F)F` (stereo unspecified) has an Inhibition of 0%.
Work on `Cc1cc(NC(=O)c2cc(Br)ccc2Cl)n(-c2nc(C)c(C)c(=O)[nH]2)n1` yielded an Inhibition of 83%.
`CC(CCCCC(=O)Nc1ccc(C(F)(F)F)cc1)NCC(O)c1cccc(Cl)c1` (stereo unspecified) was tested, and the Inhibition was 92%.
`O=C(CCc1cccnc1)Nc1cccc(-c2ccc(-c3nc4cc(C(F)(F)F)ccc4[nH]3)cc2)c1` was tested, and the Inhibition was 0%.
With `O=C(O)C(F)(F)F.Oc1ccc(CCNc2nc(NCc3ccccc3-c3ccc(F)cc3)nc(N3CCNCC3)n2)cc1` the Inhibition was 24%.
`CCCCCCNc1cc(C)nc(NC(=N)Nc2cccc(C(F)(F)F)c2)n1` showed an Inhibition of 100%.
`Nc1nc(-c2ccc3c(Nc4ccc(F)c(Cl)c4)ccnc3c2)cs1` showed an Inhibition of 88%.
`CCNc1cc(C)nc(Nc2ccc(NC(=O)c3ccccc3Cl)cc2)n1` was tested, and the Inhibition was 52%.
With `Cc1cccc2nc(-c3cccc(-c4ccc(CN5CCCC5CN)cc4)c3)[nH]c12.O=C(O)C(F)(F)F` (stereo unspecified) the Inhibition was 47%.
Compound `O=C(Nc1nc(-c2ccccn2)cs1)c1ccc(Br)s1` has an Inhibition of 84%.
Work on `CC(=O)NCCNc1nccc(N2CCc3ncnc(Nc4ccc(OCc5ccccn5)c(Cl)c4)c3C2)n1` yielded an Inhibition of 99%.

Reference: ChEMBL document CHEMBL1157539, “Thousands of chemical starting points for antimalarial lead identification” (Nature, 2010)
